The full data set covers some 8,800 targets. This sample favours those with a hit. About 0.5% of all pairs of compound and target were hits.
Key:
Experiment in all cases: log2 fold change, soluble protein after heating vs DMSO (PISA); higher = thermal stabilisation; K562 lysate, 10 uM; active = over 0.2 and 3.5 SD of the protein, either way, in both replicates (recomputed)
erlotinib = compound: C#Cc1cccc(Nc2ncnc3cc(OCCOC)c(OCCOC)cc23)c1 [erlotinib]
Method in brief: (§1)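 Log-two fold change in thermal stability relative to solvent controls is reported from duplicates. For each sample, crude K562 extract from dounce-homogenised pellets in PBS pH 7.4 with 1 mM MgCl2, at 1 mg/mL protein, was treated with 10 μM compound for 30 min. Aliquots heated for 3 min across 48°C-58°C were pooled, brought to 0.5% NP-40 at 4°C and cleared at 21,000xg for 90 min. The supernatant was quantified by TMTpro 16plex LC-MS/MS with channel sums equalised.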

[1] = compound: C/C(=N\NC(=O)C1=CC(=CC=C1)S(=O)(=O)N2CCOCC2)/C3=C(C=CC(=C3)Cl)O
Method in brief: as §1

[2] = compound: C1=CC(=CC=C1C2=NC3=C(N2)C=C(C=C3)C(=O)N)OC4=CC=C(C=C4)Cl
Method in brief: as §1

[3] = compound: C1=CC2=C(C=CC(=C2)/C=C\3/C(=O)NC(=NCC4=CC=CS4)S3)N=C1
Method in brief: as §1

[4] = compound: C1=CC2=NC=CN=C2C=C1/C=C/3\C(=O)NC(=O)S3
Method in brief: as §1

[5] = compound: C1=CC=C(C=C1)C2=NC(=C(N2)C3=CC=NC=C3)C4=CC(=C(C=C4)Cl)O
Method in brief: as §1

[6] = compound: C1=CC=C2C(=C1)C3=NNC4=CC=CC(=C43)C2=O
Method in brief: as §1

[7] = compound: C1CCN(C1)C(=O)NC2=CC=CC(=C2)NC3=NC=C(C(=N3)NCCC4=CN=CN4)Br
Method in brief: as §1

[8] = compound: C1CN(CCC1(CC2=CC=C(C=C2)Cl)N)C3=NC=NC4=C3C=CN4
Method in brief: as §1

IRAK-1-4 Inhibitor I = compound: C1COCCN1CCN2C3=CC=CC=C3N=C2NC(=O)C4=CC(=CC=C4)[N+](=O)[O-] [IRAK-1-4 Inhibitor I]
Method in brief: as §1

Measured: log2 fold change

ZMAT2 (UniProt Q96NC0)
inactive: erlotinib 0.025 | [1] -0.037 | [2] 0.025 | [3] -0.023 | [4] -0.026 | [5] 0.023 | [6] 0.055 | [7] -0.007 | [8] -0.048 | IRAK-1-4 Inhibitor I 0.066

VRK2 (UniProt Q86Y07)
Chain of UniProt Q86Y07 (Q86Y07 whole entry, looked up): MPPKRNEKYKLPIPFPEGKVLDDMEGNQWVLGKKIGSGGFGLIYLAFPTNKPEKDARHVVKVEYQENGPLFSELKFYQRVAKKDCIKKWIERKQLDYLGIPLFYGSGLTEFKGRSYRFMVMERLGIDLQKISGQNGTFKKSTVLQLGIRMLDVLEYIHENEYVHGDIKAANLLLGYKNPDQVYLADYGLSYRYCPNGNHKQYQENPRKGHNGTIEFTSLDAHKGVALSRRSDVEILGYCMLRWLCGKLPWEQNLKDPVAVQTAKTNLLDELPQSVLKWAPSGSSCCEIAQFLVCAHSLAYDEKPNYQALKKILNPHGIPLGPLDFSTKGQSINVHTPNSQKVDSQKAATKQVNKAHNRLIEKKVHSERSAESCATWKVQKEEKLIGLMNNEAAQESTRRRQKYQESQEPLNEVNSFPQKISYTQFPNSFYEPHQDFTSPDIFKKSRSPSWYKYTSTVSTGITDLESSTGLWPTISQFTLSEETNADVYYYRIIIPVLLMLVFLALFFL
inactive: erlotinib 0.04 | [1] 0.039 | [2] 0.113 | [3] -0.058 | [4] -0.056 | [5] 0 | [6] 0.064 | [7] 0.064 | [8] 0.196 | IRAK-1-4 Inhibitor I 0.049

ZZEF1 (UniProt O43149)
inactive: erlotinib 0.008 | [1] -0.019 | [2] -0.012 | [3] 0.019 | [4] -0.012 | [5] -0.009 | [6] -0.017 | [7] -0.011 | [8] -0.009 | IRAK-1-4 Inhibitor I 0.017

VHL (UniProt P40337)
inactive: erlotinib 0.088 | [1] 0.034 | [2] -0.016 | [3] 0.059 | [4] 0.032 | [5] -0.09 | [6] -0.003 | [7] -0.007 | [8] -0.107 | IRAK-1-4 Inhibitor I 0.02

UTP18 (UniProt Q9Y5J1)
Chain of UniProt Q9Y5J1 (Q9Y5J1 whole entry, looked up): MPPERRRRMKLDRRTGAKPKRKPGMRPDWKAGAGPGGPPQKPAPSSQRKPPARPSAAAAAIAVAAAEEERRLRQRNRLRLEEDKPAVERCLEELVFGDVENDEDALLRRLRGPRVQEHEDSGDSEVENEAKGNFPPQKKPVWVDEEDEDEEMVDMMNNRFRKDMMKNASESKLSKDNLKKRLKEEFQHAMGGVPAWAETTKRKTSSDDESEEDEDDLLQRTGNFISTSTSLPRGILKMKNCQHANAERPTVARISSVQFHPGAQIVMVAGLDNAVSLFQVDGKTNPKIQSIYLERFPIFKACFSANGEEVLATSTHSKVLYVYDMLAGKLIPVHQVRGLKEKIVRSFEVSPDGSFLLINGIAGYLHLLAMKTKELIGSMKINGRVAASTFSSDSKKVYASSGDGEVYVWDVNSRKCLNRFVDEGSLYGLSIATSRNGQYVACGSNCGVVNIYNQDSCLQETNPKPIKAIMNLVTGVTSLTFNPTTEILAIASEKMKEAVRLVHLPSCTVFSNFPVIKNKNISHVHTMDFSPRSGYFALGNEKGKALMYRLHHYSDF
inactive: erlotinib 0.055 | [1] 0.072 | [2] 0.051 | [3] -0.056 | [4] 0.129 | [5] 0.038 | [6] -0.068 | [7] -0.122 | [8] 0.107 | IRAK-1-4 Inhibitor I -0.031

VRK1 (UniProt Q99986)
inactive: erlotinib 0.009 | [1] -0.05 | [2] 0.002 | [3] 0.049 | [4] 0.015 | [5] 0.024 | [6] -0.02 | [7] 0 | [8] 0.02 | IRAK-1-4 Inhibitor I -0.02

ZNF593 (UniProt O00488)
inactive: erlotinib -0.084 | [1] -0.149 | [2] 0.116 | [3] 0.003 | [4] 0.005 | [5] -0.098 | [6] 0.059 | [7] 0 | [8] 0.084 | IRAK-1-4 Inhibitor I 0.003

ZNF217 (UniProt O75362)
Chain of UniProt O75362 (O75362 whole entry, looked up): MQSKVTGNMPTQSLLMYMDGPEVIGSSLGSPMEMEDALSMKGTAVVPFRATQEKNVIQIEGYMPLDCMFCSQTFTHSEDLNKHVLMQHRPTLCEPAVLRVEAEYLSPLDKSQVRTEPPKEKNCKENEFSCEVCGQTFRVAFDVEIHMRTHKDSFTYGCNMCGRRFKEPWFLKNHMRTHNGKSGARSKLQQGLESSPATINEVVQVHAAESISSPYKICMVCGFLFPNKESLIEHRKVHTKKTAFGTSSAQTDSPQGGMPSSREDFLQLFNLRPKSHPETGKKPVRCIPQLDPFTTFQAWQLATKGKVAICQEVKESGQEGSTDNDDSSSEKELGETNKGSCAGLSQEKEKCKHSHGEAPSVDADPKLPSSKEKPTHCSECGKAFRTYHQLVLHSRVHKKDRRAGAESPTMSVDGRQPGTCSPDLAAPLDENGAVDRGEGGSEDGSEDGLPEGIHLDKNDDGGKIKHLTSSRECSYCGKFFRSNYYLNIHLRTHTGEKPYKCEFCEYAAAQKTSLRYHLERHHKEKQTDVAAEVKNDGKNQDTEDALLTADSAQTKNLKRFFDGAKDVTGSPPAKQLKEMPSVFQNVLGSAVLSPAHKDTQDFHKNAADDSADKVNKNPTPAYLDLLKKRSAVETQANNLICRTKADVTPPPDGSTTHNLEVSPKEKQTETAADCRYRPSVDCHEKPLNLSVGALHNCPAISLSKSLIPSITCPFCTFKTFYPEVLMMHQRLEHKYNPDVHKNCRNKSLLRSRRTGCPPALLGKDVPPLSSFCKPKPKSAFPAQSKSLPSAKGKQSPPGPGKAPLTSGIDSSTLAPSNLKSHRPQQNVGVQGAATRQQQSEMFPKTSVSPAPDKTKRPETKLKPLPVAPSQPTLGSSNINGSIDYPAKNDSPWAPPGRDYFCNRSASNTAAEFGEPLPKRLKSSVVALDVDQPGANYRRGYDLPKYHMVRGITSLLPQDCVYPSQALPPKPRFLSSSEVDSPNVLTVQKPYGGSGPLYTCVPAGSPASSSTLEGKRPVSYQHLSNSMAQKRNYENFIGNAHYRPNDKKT
inactive: erlotinib -0.014 | [1] -0.043 | [2] 0.06 | [3] -0.132 | [4] -0.004 | [5] 0.027 | [6] -0.162 | [7] -0.014 | [8] 0.028 | IRAK-1-4 Inhibitor I 0.007

ZNHIT6 (UniProt Q9NWK9)
Chain of UniProt Q9NWK9 (Q9NWK9 whole entry, looked up): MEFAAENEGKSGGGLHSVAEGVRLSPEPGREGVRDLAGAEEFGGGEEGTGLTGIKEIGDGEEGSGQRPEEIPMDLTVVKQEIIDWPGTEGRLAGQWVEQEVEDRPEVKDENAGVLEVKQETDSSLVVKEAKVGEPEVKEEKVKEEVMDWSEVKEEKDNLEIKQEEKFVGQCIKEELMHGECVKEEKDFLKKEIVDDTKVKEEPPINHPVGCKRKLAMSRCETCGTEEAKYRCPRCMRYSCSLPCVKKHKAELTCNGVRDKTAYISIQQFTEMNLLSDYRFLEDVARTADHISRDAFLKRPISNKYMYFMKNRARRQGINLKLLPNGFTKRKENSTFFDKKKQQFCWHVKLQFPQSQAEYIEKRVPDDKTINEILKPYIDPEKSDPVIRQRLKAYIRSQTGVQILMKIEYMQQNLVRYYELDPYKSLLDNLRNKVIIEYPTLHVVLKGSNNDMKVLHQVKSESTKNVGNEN
inactive: erlotinib 0.059 | [1] 0.475 | [2] 0.062 | [3] 0.024 | [4] -0.007 | [5] -0.008 | [6] -0.068 | [7] 0 | [8] 0.014 | IRAK-1-4 Inhibitor I 0.003

WDR45 isoform 2 (UniProt Q9Y484)
inactive: erlotinib -0.047 | [1] -0.032 | [2] -0.024 | [3] -0.001 | [4] 0.06 | [5] -0.008 | [6] -0.016 | [7] 0.041 | [8] -0.005 | IRAK-1-4 Inhibitor I -0.012

YWHAQ (UniProt P27348)
Chain of UniProt P27348 (P27348 whole entry, looked up): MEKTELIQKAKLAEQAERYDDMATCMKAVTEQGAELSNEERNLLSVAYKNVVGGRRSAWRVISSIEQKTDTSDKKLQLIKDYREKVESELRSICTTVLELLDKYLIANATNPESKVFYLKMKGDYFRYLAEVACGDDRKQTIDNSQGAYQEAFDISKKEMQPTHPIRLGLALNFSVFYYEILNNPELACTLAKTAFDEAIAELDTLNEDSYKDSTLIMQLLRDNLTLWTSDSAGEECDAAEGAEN
inactive: erlotinib 0.026 | [1] 0.046 | [2] 0.016 | [3] 0.012 | [4] 0.017 | [5] 0.014 | [6] 0.021 | [7] -0.006 | [8] 0.022 | IRAK-1-4 Inhibitor I 0.013

ZNF598 isoform 3 (UniProt Q86UK7)
Chain of UniProt Q86UK7 (Q86UK7 whole entry, looked up): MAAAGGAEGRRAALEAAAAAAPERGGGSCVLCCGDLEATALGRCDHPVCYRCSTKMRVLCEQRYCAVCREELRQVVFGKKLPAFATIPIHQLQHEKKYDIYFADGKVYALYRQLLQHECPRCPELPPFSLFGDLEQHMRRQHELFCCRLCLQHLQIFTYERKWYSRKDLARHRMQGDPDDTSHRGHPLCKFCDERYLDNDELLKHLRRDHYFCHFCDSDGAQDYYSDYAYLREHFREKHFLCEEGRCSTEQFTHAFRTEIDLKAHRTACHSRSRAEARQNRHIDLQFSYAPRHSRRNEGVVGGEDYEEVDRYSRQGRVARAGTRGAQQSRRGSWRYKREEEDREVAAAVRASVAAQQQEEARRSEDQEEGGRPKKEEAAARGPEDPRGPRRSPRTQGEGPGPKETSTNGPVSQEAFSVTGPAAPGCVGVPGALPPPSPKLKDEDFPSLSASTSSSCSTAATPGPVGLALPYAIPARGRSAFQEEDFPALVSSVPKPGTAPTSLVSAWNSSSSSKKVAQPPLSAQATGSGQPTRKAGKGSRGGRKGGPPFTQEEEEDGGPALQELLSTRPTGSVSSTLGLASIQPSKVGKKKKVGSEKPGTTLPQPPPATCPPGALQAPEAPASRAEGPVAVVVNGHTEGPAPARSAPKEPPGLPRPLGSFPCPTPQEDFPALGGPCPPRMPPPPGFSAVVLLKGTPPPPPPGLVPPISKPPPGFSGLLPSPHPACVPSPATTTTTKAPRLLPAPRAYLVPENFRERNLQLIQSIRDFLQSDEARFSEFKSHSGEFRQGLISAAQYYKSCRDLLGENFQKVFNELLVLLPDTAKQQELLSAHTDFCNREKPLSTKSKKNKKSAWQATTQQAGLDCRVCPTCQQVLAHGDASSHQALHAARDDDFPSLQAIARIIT
inactive: erlotinib -0.001 | [1] -0.003 | [2] 0.007 | [3] -0.007 | [4] -0.045 | [5] 0.006 | [6] -0.064 | [7] -0.036 | [8] -0.002 | IRAK-1-4 Inhibitor I 0.029

WDR77 (UniProt Q9BQA1)
Chain of UniProt Q9BQA1 (Q9BQA1 whole entry, looked up): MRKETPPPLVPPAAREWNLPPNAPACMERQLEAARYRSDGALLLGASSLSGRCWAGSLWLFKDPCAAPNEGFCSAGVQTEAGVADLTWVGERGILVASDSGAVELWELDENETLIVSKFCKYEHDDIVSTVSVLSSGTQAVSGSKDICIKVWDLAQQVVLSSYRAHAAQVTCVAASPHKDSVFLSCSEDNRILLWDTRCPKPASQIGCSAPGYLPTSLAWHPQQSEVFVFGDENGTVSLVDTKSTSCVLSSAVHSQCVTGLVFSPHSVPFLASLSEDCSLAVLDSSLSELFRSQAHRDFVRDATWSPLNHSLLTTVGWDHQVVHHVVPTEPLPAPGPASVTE
inactive: erlotinib -0.008 | [1] -0.073 | [2] -0.018 | [3] 0.025 | [4] -0.021 | [5] -0.009 | [6] 0.011 | [7] 0.004 | [8] 0.014 | IRAK-1-4 Inhibitor I 0.002

VPS54 (UniProt Q9P1Q0)
Chain of UniProt Q9P1Q0 (Q9P1Q0 whole entry, looked up): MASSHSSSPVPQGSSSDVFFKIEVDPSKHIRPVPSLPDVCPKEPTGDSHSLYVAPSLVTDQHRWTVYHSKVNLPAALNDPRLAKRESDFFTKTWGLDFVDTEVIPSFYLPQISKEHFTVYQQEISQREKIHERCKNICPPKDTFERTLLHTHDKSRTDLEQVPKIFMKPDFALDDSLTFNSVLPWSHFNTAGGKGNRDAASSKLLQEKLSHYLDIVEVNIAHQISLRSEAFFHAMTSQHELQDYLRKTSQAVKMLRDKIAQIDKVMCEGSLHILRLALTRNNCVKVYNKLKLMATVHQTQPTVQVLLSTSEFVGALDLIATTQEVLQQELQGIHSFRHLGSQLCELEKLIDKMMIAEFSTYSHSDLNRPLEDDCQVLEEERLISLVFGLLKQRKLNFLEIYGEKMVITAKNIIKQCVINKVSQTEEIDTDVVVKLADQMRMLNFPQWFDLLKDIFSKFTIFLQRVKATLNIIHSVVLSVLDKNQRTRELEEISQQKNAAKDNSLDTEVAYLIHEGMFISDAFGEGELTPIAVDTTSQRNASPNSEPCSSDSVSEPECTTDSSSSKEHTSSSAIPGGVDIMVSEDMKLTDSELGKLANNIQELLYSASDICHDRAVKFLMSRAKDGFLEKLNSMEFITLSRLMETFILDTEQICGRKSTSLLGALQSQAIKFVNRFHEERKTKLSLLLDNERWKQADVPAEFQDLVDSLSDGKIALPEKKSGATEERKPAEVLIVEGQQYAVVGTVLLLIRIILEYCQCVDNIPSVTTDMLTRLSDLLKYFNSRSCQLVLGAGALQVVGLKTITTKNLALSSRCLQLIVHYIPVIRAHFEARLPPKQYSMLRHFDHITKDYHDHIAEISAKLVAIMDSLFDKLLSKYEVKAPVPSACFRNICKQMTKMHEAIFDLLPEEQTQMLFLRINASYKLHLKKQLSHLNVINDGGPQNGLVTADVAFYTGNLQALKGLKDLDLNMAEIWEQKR
inactive: erlotinib -0.018 | [1] -0.061 | [2] 0.059 | [3] -0.117 | [4] 0.213 | [5] -0.044 | [6] -0.114 | [7] -0.019 | [8] -0.079 | IRAK-1-4 Inhibitor I 0.036
